The values that follow come from PubChem BioAssay AID2685 (National Center for Advancing Translational Sciences (NCATS), 2010).

Among all 320,000 compounds or so, about 2,100 (0.66%) were called active. Not shown: some 53% with an inconclusive outcome. Calls come from the whole dose curve; as a rule, active = well fitted inhibition curve with a large enough effect in the signal ratio, with a control signal flat (not every such curve was filed as active); inconclusive = small, poorly fitted or top-dose-only effect, or effect the other way, or a change in a side signal; inactive = flat fitted curve, though single readings scatter; the % refers to the signal ratio. The entries come from a sample that favours actives as a whole.
Potency is the fitted concentration of half-maximal effect.

The assay in a line: qHTS Assay for Lipid Storage Modulators in Drosophila S3 Cells.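 For cell number change: cells counted by Cell Tracker Red CMTPX staining in the red channel.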 For lipid storage change, negative = inhibition: % is set by controls: 0 for no effect and ±100 for the full control effect. As to conditions: BODIPY lipid droplet fluorescence, 18-24 h, cells fed with added oleic acid; cell number change: measured here: cell count max response; series mostly up to 46.1 µM; lipid storage change, negative = inhibition: at the top concentration. The method in brief: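 Drosophila S3 cells loaded with oleic acid (400 uM, as added) and compounds at several concentrations; lipid droplets imaged by 488-nm laser-scanning cytometry, 500–530 nm intensity and object ratio to cell channel. Percent activity normalized to 20 uM Triacsin C.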
(In qHTS, concentration-response curves come from the screen itself.)
In the case of `O=S(=O)(c1ccccc1)N1CCN(S(=O)(=O)c2ccc(F)cc2)CC1`, the “lipid storage change, negative = inhibition” value is 28.1% (inactive) and the cell number change amounted to -2.92%. `CN(C)S(=O)(=O)c1ccc(N2CCCC2)c(C(=O)Nc2ccc(C(N)=O)cc2)c1`: the “lipid storage change, negative = inhibition” value was 16.1% (inactive). As to `Cc1cc(=S)cc(C)n1CCCO`, the “lipid storage change, negative = inhibition” value was 0.297% (inactive) and the cell number change came to -15.3%. In the case of `Cc1cn(C2CCC(CO)O2)c(=O)[nH]c1=O` (stereo unspecified), the compound was called inactive and the cell number change was 27%. For `CCn1c(C)nnc1SCC(=O)NC1CCCCCC1`, the “lipid storage change, negative = inhibition” value was -7.91% (inactive) and the cell number change is -4.99%. In the same order, the values of `CC(C)CNC(=O)c1cccc2c1-c1ccccc1C2=O` are 14.4% (inactive) and 24.1%.

`Cn1nccc1C(=O)N/N=C/c1c(O)ccc2ccccc12`: the Potency is 14.6 µM (active) and the cell number change is -2.67%.

Turning to `O=C(CN(Cc1ccc(F)cc1)S(=O)(=O)c1ccccc1)N1CCCCC1`, the compound was classed as inactive and the cell number change was -14.4%. As to `Cc1cccc(-n2ncc3c2CCCC3NC(=O)CN2CCCC2=O)c1C` (stereo unspecified), the “lipid storage change, negative = inhibition” value was 6.5% (inactive) and the cell number change is -2.49%. `CC(=C/c1ccccc1)/C=N/NC(=O)c1ccccn1`: the “lipid storage change, negative = inhibition” value is 13.6% (inactive) and the cell number change turned out to be 10.8%. Regarding `O=c1c([N+](=O)[O-])c(O)c2cccc3c2n1CCC3`, the call was inactive and the cell number change was -0.265%. In the case of `O=C(Cc1cccc(C(F)(F)F)c1)NCc1cccnc1`, the “lipid storage change, negative = inhibition” value is -11.2% (inactive) and the cell number change turned out to be 16.2%.

Consider `CC(=O)c1cccc(NC(=O)c2ccc(OC3CSC3)cc2)c1`, for which the “lipid storage change, negative = inhibition” value was -2.44% (inactive) and the cell number change is 14.6%. `Cc1cccc(NC(=O)N2CCCC(CNC(=O)c3ccccc3Cl)C2)c1C` (stereo unspecified): the Potency was 20.6 µM (active) and the cell number change is -15%. On the same counts, the results for `COC(=O)CCN(C(=O)c1cccc(OC(C)=O)c1)c1ccccn1` are 25.9 µM (active) and -22.7%. In the case of `C/C(=N\NC(=O)CCc1ccc(S(=O)(=O)N2CCOCC2)cc1)c1ccc(OC(F)F)cc1`, the Potency was 11.6 µM (active) and the cell number change is -28.6%. Turning to `CC(=O)COc1nc2c(c(-c3ccco3)c1C#N)CCc1ccccc1-2`, the “lipid storage change, negative = inhibition” value was -0.398% (inactive) and the cell number change is 7.55%. As to `O=C(Nc1ccc(S(=O)(=O)N2CCCCC2)cc1)c1ccc(CN2CCc3ccccc3C2)cc1`, the Potency was 18.4 µM (active) and the cell number change was found to be -10.9%. On to `CC(=O)c1ccc(OCc2cc(C(=O)N(C)Cc3cc(C)no3)no2)cc1`, for which the outcome was inactive and the cell number change was -2.95%. As to `O=C(Nc1cccc(S(=O)(=O)N2CCCC2)c1)c1cccc(S(=O)(=O)N2CCOCC2)c1`, the Potency is 1.84 µM (active) and the cell number change turned out to be -9.73%. As for `Cc1cccn2c(=O)c3cc(C(N)=S)c(=N)n(CCCOC(C)C)c3nc12`, the Potency is 9.2 µM (active) and the cell number change was 3.82%. For the compound `O=C1/C(=C/c2ccsc2)N2CCC1CC2`, the “lipid storage change, negative = inhibition” value was -0.371% (inactive) and the cell number change is -5.13%. For `CNC(=O)COC(=O)c1c2c(nc3ccccc13)CCC2`, the “lipid storage change, negative = inhibition” value was 0.527% (inactive) and the cell number change was -0.369%. For `COc1ccc(C(=O)OCC(=O)NCCCc2ccccc2)c(OC)c1`, the “lipid storage change, negative = inhibition” value is 7.81% (inactive) and the cell number change was 26.9%. Turning to `COc1ccc(Oc2coc3c(CN4CCOCC4)c(O)ccc3c2=O)cc1`, the call was inactive and the cell number change was 10.6%.

As to `O=C(N/N=C/c1ccco1)C12CC3CC(CC(C3)C1)C2`, the “lipid storage change, negative = inhibition” value is -8.38% (inactive) and the cell number change came out at -15.4%. With `CN(CC(=O)Nc1ccc(Cl)c(Cl)c1)C(=O)CNC(=O)Cc1ccccc1`, the “lipid storage change, negative = inhibition” value is 19% (inactive) and the cell number change worked out at -4.02%.

Regarding `Cc1nnnn1/C(=C\c1ccccc1)C(=O)OCC(=O)N1CC2(C)CC1CC(C)(C)C2` (stereo unspecified), the Potency was 1.84 µM (active) and the cell number change was -4.4%. Consider `O=C(Nc1ccccc1N1CCOCC1)c1ccc([N+](=O)[O-])o1`, for which the result was inactive and the cell number change is -0.54%.

With `COC(=O)/C(C#N)=C\c1c(OC)[nH]c2ccccc12`, the “lipid storage change, negative = inhibition” value is -1.4% (inactive) and the cell number change was found to be -7.03%. Consider `CCN(CC)c1nc(-c2ccc(C(=O)NN)cc2)nc(-c2ccc(C(=O)NN)cc2)n1`, for which the “lipid storage change, negative = inhibition” value is 16.7% (inactive) and the cell number change is 26.3%.

As for `CC1CCCCN1S(=O)(=O)c1ccc2c(c1)CCN2C(=O)C1CC1` (stereo unspecified), the Potency is 10.3 µM (active) and the cell number change is -5.7%. Consider `OCCNc1ncnc2c1sc1nc(N3CCOCC3)c3c(c12)CCC3`, for which the “lipid storage change, negative = inhibition” value was 24.5% (inactive) and the cell number change is 0.136%. With `Cc1cccc(NC(=O)CNC(=O)COc2ccc(C(=O)c3ccc(F)cc3)cc2)c1C`, the “lipid storage change, negative = inhibition” value is 26.3% (inactive) and the cell number change turned out to be 8.34%. Take `CC1CCN(CCCNC(=O)C2CCC(CNS(=O)(=O)c3cccc4nsnc34)CC2)CC1` (stereo unspecified): the compound was classed as inactive. For `CC(C)CC(NC(=O)c1ccccc1NC(=O)c1ccccc1)C(=O)O` (stereo unspecified), the “lipid storage change, negative = inhibition” value was 0.37% (inactive) and the cell number change worked out at -8.71%.

For the compound `CC(C)(C)OC(=O)[C@H](NC(=O)OCc1ccccc1)c1ccccc1`, the call was inactive and the cell number change stood at -4.27%. For the compound `Cc1nn(CC(=O)OCC(=O)Nc2c(C(C)C)cccc2C(C)C)c(C)c1[N+](=O)[O-]`, the “lipid storage change, negative = inhibition” value is -9.28% (inactive) and the cell number change is 13.1%. Regarding `COCCCn1c(SCC(=O)Nc2ccc(C)cc2)nc2ccccc2c1=O`, the compound was called inactive and the cell number change was -12.3%. For `CC(C)CCn1c(=O)c2sccc2n2c(CCCC(=O)N3CCC(N4CCCCC4)CC3)nnc12`, the compound was called inactive. Turning to `COCCNC(=O)C(OC(=O)c1cc2oc(C)cc2n1C)C(C)C` (stereo unspecified), the “lipid storage change, negative = inhibition” value is -24.2% (inactive) and the cell number change was 9.13%. With `CC(C)C(NS(=O)(=O)c1ccc2c3c(cccc13)C(=O)N2)C(=O)O` (stereo unspecified), the compound was called inactive and the cell number change was determined as 15.8%. `CCCCOC(=O)Nc1nnc(COc2ccccc2)s1`: the “lipid storage change, negative = inhibition” value was 8.5% (inactive) and the cell number change was found to be -19.4%. Regarding `CC(=O)c1cccc(NC(=O)N2CCN(S(C)(=O)=O)CC2)c1`, the Potency is 11.6 µM (active).

For the compound `O=C(Nc1ccccc1)c1cccnc1NCCc1ccccc1`, the “lipid storage change, negative = inhibition” value was -0.163% (inactive) and the cell number change was -3.52%.
